Here are results for 40 molecules from PubChem BioAssay (NCI).

Several values for one entry are separate records, joined by “and”; a condition that tells them apart may be missing. Equal entries are not always repeated. Compounds without any hit were thinned out: in the full panel of roughly 83,000, 20% have a hit.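 How to read the values: 0–100, growth inhibition (40 = 60% inhibited); 0, no net growth; -100 to 0, cell death (-40 = 40% of starting cells died; -100 = all dead).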 Activity calls are given as the source filed them.

For this test, the system named is U251 CNS. In words: NCI-60 one-dose screen, 48 h (100 = growth as untreated, 0 = no growth, -100 = all killed). The following applies: 10 µM unless noted. The protocol:
Growth inhibition of the U251 human tumor cell line is measured as a screen for anti-cancer activity. Cells are grown in 96 well plates and exposed to the test compound for 48 hours. Compounds are tested at a single concentration, which is 10^-5 M for most compounds. The reported endpoint is percent growth (GI% or GIPRCNT), where numbers from 0 - 100% represent growth inhibition, and numbers from -100% - 0 represent cell death. For example, a value of 40 represents 60% growth inhibition. A value of 0 means no net growth occurred over the course of the experiment. A value of -40 indicates 40% of cells at the beginning of the experiment died by the end of the experiment. A value of -100 means all cells are dead at the end of the experiment.
NCI-60 Human Tumor Cell Lines Screen was performed using the standard one-dose NCI protocol, which is described in more detail at https://dtp.cancer.gov/discovery_development/nci-60/default.htm.
Compounds with GIPRCNT values below 10 were considered active. Activity score was based on GIPRCNT using the following formula: […]
Score is 0 for GIPRCNT values of 100 or above, 50 for GIPRCNT values of 0, and 100 for GIPRCNT values of -100.
As to `Cc1cc(O)c(C(C)C)cc1N=O`, the growth was 97.6% (inactive).
The figure for `Oc1ccc(O)c(-c2ccccc2)c1` is 41.4% (inactive).
Consider `CC(=O)Oc1cc(C(C)C)c(OCCN(C)C)cc1C`, for which the growth was -90.7% (active) and 97.7% (inactive).
To `COc1ccc(/C=N/NC(N)=S)cc1` belongs 96.7% (inactive).
To `CCCC(=O)Oc1ccc(CC)cc1` belongs 98.4% (inactive); to `CSc1nc(N)c(N)c(N)n1`, 95.8% (inactive).
The figure for `OC1CCCN(Cc2ccccc2)C1` (stereo not given) is 120% (inactive).
For `O=c1[nH]c(=S)[nH]n1C(=S)n1[nH]c(=S)[nH]c1=O`, the growth was 93.6% (inactive).
Regarding `O=[N+]([O-])c1cccc(N=Cc2ccccc2)c1`, the growth is 103% (inactive).
To `COc1ccc([N+](=O)[O-])cc1OC` belongs 104% (inactive) and 95.6% (inactive); to `Cc1cc(NC(=O)NC(=O)c2ccccc2N(C)C)ccc1Oc1ncc(Br)cn1`, -43.4% (active).
For the molecule `COc1ccc(COC=O)cc1`, the growth was 100% (inactive).
The figure for `CC(=O)Oc1ccc(C2(c3ccc(OC(C)=O)cc3)C(=O)Nc3ccccc32)cc1` is 108% (inactive) and 102% (inactive).
Regarding `O=C(O)C1CSCN1` (stereo not given), the growth was 104% (inactive) and 97.6% (inactive).
For the molecule `NC1=NC(c2ccccc2)N=C(Nc2ccccc2)N1` (stereo not given), the growth is 42.8% (inactive) and 44.5% (inactive).
To `CC(C)(C)OC(=O)NCCc1ccc(N)cc1` belongs 103% (inactive).
Take `Cc1ccc2cccc([N+](=O)[O-])c2n1`: the growth was 105% (inactive) and 103% (inactive).
In the case of `CCCCNC(=O)c1ccccc1C`, the growth was 99.3% (inactive).
Turning to `C(=N\OCCc1ccccc1)/c1ccccn1`, the growth is 103% (inactive) and 92.2% (inactive).
Consider `CCC/C(=N/NC(N)=O)c1ccco1`, for which the growth is 91.8% (inactive).
For the molecule `Nc1nc(N)c2cc(S(=O)(=O)c3ccccc3)ccc2n1`, the growth was 30.5% (inactive) and 30.8% (inactive).
To `O=C(O)/C=C/C=C/c1ccccc1` belongs 106% (inactive) and 96.9% (inactive); to `CC(=O)C[n+]1ccccc1Sc1ccc(Cl)cc1`, 73% (inactive).
Turning to `COc1cc(NCCCCCNC(C)C)c2ncccc2c1`, the growth was 94.8% (inactive) and 85.9% (inactive).
As to `Cc1cc(Cl)nc(Nc2ccccc2)n1`, the growth is 98.7% (inactive).
Take `Nc1[nH][nH]c(=O)c1N=Nc1ccccc1`: the growth was 109% (inactive) and 105% (inactive).
Consider `CS(=O)(=O)c1nsc(N)n1`, for which the growth was 102% (inactive).
The figure for `COC(=O)c1nc(N)nc(C(=O)OC)c1C(=O)c1cccc2ccccc12` is 108% (inactive); for `OCc1cccc(F)c1` it is 83.5% (inactive).
As to `CN(C)c1ccc(C(=N)c2ccc(N(C)C)cc2)cc1`, the growth is 16.6% (inactive) and 17.1% (inactive).
The figure for `O=C1C=CC(n2cc(F)c(=O)[nH]c2=O)O1` (stereo not given) is 82.2% (inactive); for `O=C1c2ccccc2C(c2ccccc2)C1c1ccccc1` (stereo not given) it is 101% (inactive); for `CNc1ccc(O)cc1` it is 101% (inactive) and 99.3% (inactive).
The figure for `Cc1ccc(C(=O)c2ccc(C)cc2)cc1` is 94.1% (inactive) and 105% (inactive); for `C/C=C/C(=O)OCCCCCCCCCCCC` it is 98.6% (inactive); for `ON=C(C1CCCCC1)C1CCCCC1` it is 98.1% (inactive).
To `O=C(c1ccc(Cl)cc1)C1C(c2ccccc2)C1[N+](=O)[O-]` (stereo not given) belongs 89.9% (inactive); to `CCOP(C)(=O)/C(Cc1ccc(OC)c(OC)c1)=N\O` (stereo not given), 107% (inactive).
On to `O=C(O)c1cc(=O)[nH]c(=O)[nH]1`, for which the growth was 105% (inactive) and 95.8% (inactive).
Consider `Nc1ccc(O)c(C(=O)O)c1`, for which the growth is 74.5% (inactive) and 101% (inactive).
